In PubChem BioAssay (NCATS) one finds Potency and activity change, negative = inhibition data, which are given here for 5 compounds.

SMILES strings stand for the structures. A number with no mark means an inactive call. Results filed as inconclusive are left out. Active and inactive are the calls of the source. Unless noted, calls follow the shape of the dose curve; as a rule, active = well fitted curve in the direction sought with a large enough effect; inconclusive = small, poorly fitted or top-dose-only effect, or another doubt; inactive = no such curve, though single readings can be large; an effect the other way counts as inactive or inconclusive. Some results are limits rather than exact numbers.

Experiment [1] deals with Zika virus NS2B-NS3 protease (linked construct). In words: 384 well plate NINDS Rhodamine confirmatory qHTS for Zika virus inhibitors (AID 1347164).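 Also: fluorescence from protease cleavage of Ac-LKRR-rhodamine 110 substrate; potency is read from the fitted curve at half-maximal effect; nearly all actives have a fitted effect of over 65% in size.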 Put shortly:
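Linked protease at a final 5 nM, 30 nM or 60 nM was preincubated ~15 min with compounds, then given 10 microM Ac-LKRR-Rhodamine 110. Fluorescence (ex 485/em 538 nm) after 25 min in the dark at room temperature.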
(In general: qHTS replaces the single test concentration by a dilution series.)

The nature of experiment [2]: Tertiary RLuc qRT-PCR qHTS assay for Zika virus inhibitors (AID 1347169). Also: top concentration of the series differs between compounds; % is scaled to controls: 0 for no effect and ±100 for the full control effect; nearly all actives have a fitted effect of over 55% in size. Put shortly:
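Vero cells (1,000 per well) plated overnight at 37 degrees C, treated with compound in DMSO, then infected with recombinant ZIKV-RLuc (Cambodian) at MOI 1-2 for 48-72 hrs. Live-cell Renilla luciferase substrate added; luminescence read after 1-1.5 hrs.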
For orientation: Quantitative PCR measures a nucleic acid by following its amplification.

Experiment [3] can be described thus: Primary qHTS for small molecule stabilizers of the endoplasmic reticulum resident proteome: Secreted ER Calcium Modulated Protein (SERCaMP) assay (AID 1508630). Also: % is scaled to controls: 0 for no effect and ±100 for the full control effect. Put shortly: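 GLuc-SERCaMP-expressing SH-SY5Y cells, pretreated 16 h with compound, are challenged with thapsigargin to empty ER calcium stores; after 4 h, coelenterazine is added directly to the medium and luminescence is imaged.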

For experiment [4], the target named is Glucocorticoid receptor (Homo sapiens) (UniProt P04150). Briefly: GR-GFP Redistribution (AID 450;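 active = compounds whose dose series gives a full or clear partial fitted curve of increased nuclear translocation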; also: potency is read from the fitted curve at half-maximal effect). The following applies: U2OS GR-GFP nuclear translocation, laser cytometry, 2 h.
For experiment [5] the target is unchanged. In words: GR-EFC Redistribution (AID 451; calls by dose curve; also: potency is read from the fitted curve at half-maximal effect). The following applies: CHO-K1 GR-EFC translocation, beta-gal luminescence, 2 h. Put shortly:
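CHO-K1 cells expressing nuclear EA and GR-ED fragments of b-gal; compounds titrated up to 46 uM final, 2 h at 37 C. GR nuclear translocation read as complemented b-gal luminescence after 1 h RT detection.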

Experiment [6] addresses Mitogen-activated protein kinase 10 (Mus musculus) (UniProt Q61831). Briefly: JNK3 AlphaScreen Assay (AID 530; active = well fitted curve in either direction with a large enough effect, not every such curve was filed as active;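 also: kinase came from lysate of stimulated human HepG2 cells; signal reports phosphorylation of biotinylated GST-cJun 1-79 at Ser73 with 10 µM ATP; series mostly up to about 57 µM; % is scaled to controls: 0 for no effect and ±100 for the full control effect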). The essentials: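 Pre-activated (IL-1β/TNFα) JNK3 in HepG2 lysates phosphorylates biotin-GST-cJun(1-79), 10 uM ATP; anti-phospho-cJun(Ser73) AlphaScreen read at room temperature, pH 7.6 Tris buffer. Compounds pre-incubated 15 min as titrations.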
In general terms: Alpha assays give light when donor and acceptor beads are brought close together.

The target of experiment [7] is Cytochrome P450 2C9 (Homo sapiens) (UniProt P11712). In words: qHTS Assay for Inhibitors and Substrates of Cytochrome P450 2C9 (AID 883). Also: potency is read from the fitted curve at half-maximal effect; nearly all actives have a fitted effect of over 60% in size. The essentials:
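Signal: luciferase luminescence reporting luciferin produced by CYP2C9. Conditions: 10nM enzyme, Luciferin-H 100uM at KM, 25mM KPO4, 37C, 60 min NADPH-driven reaction. Reference: 57uM sulphaphenazole as 100% inhibition.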

The target in experiment [8] is Cytochrome P450 2C19 (Homo sapiens) (UniProt P33261). In words: qHTS Assay for Inhibitors and Substrates of Cytochrome P450 2C19 (AID 899). Also: potency is read from the fitted curve at half-maximal effect; nearly all actives have a fitted effect of over 60% in size. Put shortly:
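Signal comes from luciferase acting on luciferin released by CYP2C19-mediated hydroxylation of Luciferin-H EGE, 10uM (KM). Assay mix: 5nM enzyme, 50mM KPO4; 60 min at 37C with NADPH regeneration. Data normalized against 57uM ketoconazole.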

The target of experiment [9] is Ubiquitin carboxyl-terminal hydrolase 1 (Homo sapiens) (UniProt O94782). In words: Inhibitors of USP1/UAF1: Pilot qHTS (AID 504865).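 Also: rhodamine fluorescence freed from ubiquitin-rhodamine substrate followed over time; top concentration of the series differs between compounds; % is scaled to controls: 0 for no effect and ±100 for the full control effect; nearly all actives have a fitted effect of over 35% in size.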 The essentials:
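USP1/UAF1 complex (1nM) preincubated with compound 15 min at room temperature, then Ub-Rho substrate (150nM final) added. Fluorescence read kinetically at 480/540 nm, 6 reads every 60 seconds. Buffer: 50mM HEPES pH 7.8, 0.5mM EDTA, 0.1 mg/ml BSA, 1mM TCEP, 0.01% Tween-20.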

In experiment [10] the target is DNA dC->dU-editing enzyme APOBEC-3G (Homo sapiens) (UniProt Q9HC16). Briefly: qHTS for inhibitors of Vif-A3G interactions: Validation (AID 588379). Also: 0% is about no effect. The essentials: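 HeLa cells stably expressing Vif and A3G-eYFP, 700 cells/well, incubated overnight at 37 deg C, then exposed to compound overnight at 37 deg C. Inhibition of Vif-mediated degradation read as increased yellow fluorescence (Ex 488/Em 500-530) by laser-scanning cytometry.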

Experiment [11] is described as follows: Counterscreen qHTS for small molecule stabilizers of the endoplasmic reticulum resident proteome: GLuc-NoTag assay (AID 1508627).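 Also: SH-SY5Y cells given compound then 100 nM thapsigargin to empty ER calcium; series mostly up to about 76 µM; 0% = thapsigargin alone and -100% = DMSO vehicle control.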 The essentials:
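SH-SY5Y cells stably expressing constitutively secreted GLuc without SERCaMP tag, exposed to compound for 19 hr, then to 100 nM thapsigargin for 4 hr at 37C. Medium luciferase was read by coelenterazine luminescence without lysis.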

Sequence of Glucocorticoid receptor (Homo sapiens) (P04150 whole entry, looked up): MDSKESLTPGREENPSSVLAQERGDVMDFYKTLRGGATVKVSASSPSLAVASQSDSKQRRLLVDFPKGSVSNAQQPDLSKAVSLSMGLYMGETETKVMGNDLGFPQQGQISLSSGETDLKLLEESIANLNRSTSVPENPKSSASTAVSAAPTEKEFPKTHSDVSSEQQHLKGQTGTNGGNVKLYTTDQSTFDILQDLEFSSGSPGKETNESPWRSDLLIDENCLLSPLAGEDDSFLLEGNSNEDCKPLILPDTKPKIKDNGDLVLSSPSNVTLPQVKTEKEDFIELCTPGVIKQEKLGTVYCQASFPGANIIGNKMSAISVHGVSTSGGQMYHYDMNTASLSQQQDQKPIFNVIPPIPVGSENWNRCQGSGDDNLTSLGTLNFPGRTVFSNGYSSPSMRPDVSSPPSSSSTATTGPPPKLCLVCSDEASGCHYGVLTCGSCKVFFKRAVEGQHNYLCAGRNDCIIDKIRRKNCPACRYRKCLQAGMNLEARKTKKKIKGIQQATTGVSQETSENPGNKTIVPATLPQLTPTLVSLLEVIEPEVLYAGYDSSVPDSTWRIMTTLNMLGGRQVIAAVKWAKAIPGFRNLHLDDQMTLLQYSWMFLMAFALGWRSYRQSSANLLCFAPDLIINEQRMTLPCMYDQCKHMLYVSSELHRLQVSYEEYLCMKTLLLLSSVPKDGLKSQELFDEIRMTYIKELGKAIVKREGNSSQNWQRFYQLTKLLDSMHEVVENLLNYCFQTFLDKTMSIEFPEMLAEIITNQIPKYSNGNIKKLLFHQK
Sequence of Cytochrome P450 2C9 (Homo sapiens) (P11712 whole entry, looked up): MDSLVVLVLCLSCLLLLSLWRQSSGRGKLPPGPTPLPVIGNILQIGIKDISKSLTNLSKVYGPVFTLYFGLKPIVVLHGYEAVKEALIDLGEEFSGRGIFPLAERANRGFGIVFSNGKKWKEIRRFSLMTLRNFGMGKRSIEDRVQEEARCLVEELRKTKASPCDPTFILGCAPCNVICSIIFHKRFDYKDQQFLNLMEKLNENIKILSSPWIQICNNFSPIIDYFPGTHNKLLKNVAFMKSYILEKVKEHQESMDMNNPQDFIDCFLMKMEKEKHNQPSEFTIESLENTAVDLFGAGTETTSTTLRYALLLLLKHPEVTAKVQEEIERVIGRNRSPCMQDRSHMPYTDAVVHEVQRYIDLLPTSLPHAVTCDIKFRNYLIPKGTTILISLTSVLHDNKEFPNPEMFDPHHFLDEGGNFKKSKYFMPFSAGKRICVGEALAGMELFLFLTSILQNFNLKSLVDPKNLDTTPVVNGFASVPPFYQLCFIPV
Sequence of Ubiquitin carboxyl-terminal hydrolase 1 (Homo sapiens) (O94782 whole entry, looked up): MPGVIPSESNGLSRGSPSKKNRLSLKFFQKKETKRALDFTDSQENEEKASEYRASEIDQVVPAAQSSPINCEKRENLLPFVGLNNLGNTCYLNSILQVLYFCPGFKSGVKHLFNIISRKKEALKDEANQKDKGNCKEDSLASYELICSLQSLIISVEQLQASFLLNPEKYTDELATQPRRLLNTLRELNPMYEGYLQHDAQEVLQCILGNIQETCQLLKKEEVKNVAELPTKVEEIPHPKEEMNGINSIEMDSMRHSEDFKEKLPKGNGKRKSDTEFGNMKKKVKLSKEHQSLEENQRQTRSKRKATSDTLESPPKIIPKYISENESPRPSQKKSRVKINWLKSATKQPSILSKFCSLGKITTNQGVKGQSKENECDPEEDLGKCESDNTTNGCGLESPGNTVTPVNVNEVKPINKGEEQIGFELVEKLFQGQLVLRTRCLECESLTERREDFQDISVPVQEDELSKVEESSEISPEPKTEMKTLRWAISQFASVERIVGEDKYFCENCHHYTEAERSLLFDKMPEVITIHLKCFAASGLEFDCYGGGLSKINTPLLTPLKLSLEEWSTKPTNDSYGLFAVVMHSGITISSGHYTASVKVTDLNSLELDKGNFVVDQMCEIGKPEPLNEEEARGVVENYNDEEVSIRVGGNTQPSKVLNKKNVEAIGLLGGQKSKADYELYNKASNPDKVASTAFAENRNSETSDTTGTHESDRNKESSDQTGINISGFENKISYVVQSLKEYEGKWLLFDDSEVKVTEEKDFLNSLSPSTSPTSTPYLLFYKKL
Sequence of Cytochrome P450 2C19 (Homo sapiens) (P33261 whole entry, looked up): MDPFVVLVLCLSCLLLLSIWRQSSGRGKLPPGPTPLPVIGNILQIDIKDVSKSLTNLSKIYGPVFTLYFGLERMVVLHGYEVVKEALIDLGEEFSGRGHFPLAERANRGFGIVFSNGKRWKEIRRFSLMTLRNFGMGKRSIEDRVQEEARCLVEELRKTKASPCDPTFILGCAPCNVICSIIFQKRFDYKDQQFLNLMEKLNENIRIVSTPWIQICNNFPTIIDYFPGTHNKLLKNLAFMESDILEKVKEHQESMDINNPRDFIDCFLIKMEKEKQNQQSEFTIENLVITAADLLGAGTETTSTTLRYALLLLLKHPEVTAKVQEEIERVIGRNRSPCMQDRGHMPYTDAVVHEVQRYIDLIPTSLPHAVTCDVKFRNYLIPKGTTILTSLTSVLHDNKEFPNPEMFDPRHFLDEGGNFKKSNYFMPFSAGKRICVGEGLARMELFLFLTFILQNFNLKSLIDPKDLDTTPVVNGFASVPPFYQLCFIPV
Sequence of DNA dC->dU-editing enzyme APOBEC-3G (Homo sapiens) (Q9HC16 whole entry, looked up): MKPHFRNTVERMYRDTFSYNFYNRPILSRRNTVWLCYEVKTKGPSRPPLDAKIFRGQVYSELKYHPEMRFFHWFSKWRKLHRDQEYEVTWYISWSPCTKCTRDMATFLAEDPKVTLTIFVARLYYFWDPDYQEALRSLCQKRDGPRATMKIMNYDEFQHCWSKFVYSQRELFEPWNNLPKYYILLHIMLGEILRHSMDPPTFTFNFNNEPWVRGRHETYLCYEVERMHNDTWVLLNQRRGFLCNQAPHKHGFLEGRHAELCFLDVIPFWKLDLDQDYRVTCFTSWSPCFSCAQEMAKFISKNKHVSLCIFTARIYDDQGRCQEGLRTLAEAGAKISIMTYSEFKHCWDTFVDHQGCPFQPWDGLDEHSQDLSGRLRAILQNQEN

For `O=C(O)COc1ccc(-c2nccc3c2C(=O)N(Cc2ccccc2)CC(COc2ccc4cccnc4c2)O3)cc1` (stereo not drawn), in experiment [1], the Potency was 44.7 µM (active). The Potency result in [2] was “inactive”.
Turning to `C[C@@H](N)CCCP(=O)(O)O`, in [3], the Potency entry was “inactive”.
Take `COC(=O)CNC(=O)C(=O)OC`: the activity change, negative = inhibition in experiment [3] is -16.2% [at 3.88 µM].
Regarding `CC(C)C(N)C(=O)O` (stereo not drawn), the Potency entry in experiment [3] was “inactive”.
For `COc1cc(N)c(Cl)cc1C(=O)N[C@H]1CCN(CCCOc2ccc(F)cc2)C[C@@H]1OC`, the Potency is > 46 µM in experiment [4], > 46 µM in experiment [5], 1 µM (active) in experiment [7] and 0.794 µM (active) in experiment [8]. The Potency result in [6], in [9], in experiment [10] and in [11] was “inactive” in each case.
